This is part of a sample that, as a whole, favours compounds with a hit. Of some 83,000 tested, about 20% had one in any assay.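 48-hour exposure, single concentration, 96-well plates; percent growth endpoint where 0 means no net growth. Active: below 10.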 A number with no mark means an inactive call. Active and inactive are the calls of the source.
These compounds were tested on HL-60(TB) leukemia (assay: NCI-60 one-dose screen, 48 h (100 = growth as untreated, 0 = no growth, -100 = all killed)). Conditions: 10 µM unless noted.
In the case of CCCCCCCCCCCCCCCCCCOc1ccccc1CC(=O)NCC[N+]1(C)CCOCC1, the growth was -10.6% (active). In the case of Nc1nsc(C(=O)c2ccc(O)cc2)n1, the growth was 92.4%. CC(C)CCN(CCCNc1c2c(nc3cc(Cl)ccc13)CCCC2)CCC(C)C showed a growth of 70.4%. Work on CCC[S@](=O)c1ccc2nc(NC(=O)OC)[nH]c2c1 yielded a growth of 77.1%. In the case of CC(=O)Oc1cc2cnc3c4cc(OC(C)=O)c(OC(C)=O)cc4ccc3c2cc1OC(C)=O, the growth was -2.79% (active). For O=C(O)c1ccc2nc(-c3ccc(OCCCCCOc4ccc(-c5nc6ccc(C(=O)O)cc6[nH]5)cc4)cc3)[nH]c2c1, the growth was 108%. COc1cc(-c2nc(-c3nc4ccccc4[nH]3)cc3c2[nH]c2ccccc23)cc(OC)c1OC showed a growth of 44.2%. In the case of NNCCc1ccc(NC(=O)CCCc2ccc(C(=O)Nc3ccccc3N)cc2)cc1, the growth was 32.6%. Work on COc1cc(-c2cc(-c3cc(OC)c(OC)c(OC)c3)nc3nc(N)[nH]c(=O)c23)ccc1Oc1ccnc2cc(Cl)ccc12 yielded a growth of 11.4%. O=S(=O)(Cc1ccccc1)c1nc2ccccc2s1 showed a growth of 16.9%. Work on O=C(Nc1ccc(OS(=O)(=O)c2ccccc2)cc1)C1CCCCC1 yielded a growth of 94%. CC(C)(C)C(=O)CCCCCCCC/C=C/CCCC(O)c1ccco1 (stereo not given) gave a growth of 75%. For CCCCCCCCCCCCNc1ncnc2[nH]ncc12, the growth was 74.4%. Work on CCCCc1nc(Cl)c(CO)n1Cc1ccc(-c2ccccc2-c2nn[nH]n2)cc1 yielded a growth of 110%. Work on Cc1ccc(-c2cnc3sc4ccc(Cl)cc4n23)cc1 yielded a growth of 90.5%. Compound S=c1[nH]nc(Cc2ccccc2)c(=S)[nH]1 has a growth of 98.5%. Compound CCc1n(Cc2ccc3ccccc3c2)c2ccccc2[n+]1Cc1ccc2ccccc2c1 has a growth of 14.3%. With C=C[C@]1(C)C=C2C(=O)[C@@]3(O)OC[C@@]4(CCCC(C)(C)C43O)C2(O)C(O)C1 (stereo not given in full) the growth was -73.9% (active). CC1OC(OC2C(OC3CCC4(C)C(CCC5(C)C4CC=C4C6CC(C)(C)CCC6(CO)C(O)CC45C)C3(C)C)OC(C(=O)O)C(OC3OC(COC4OC(CO)C(O)C(O)C4O)C(O)C(O)C3O)C2O)C(O)C(O)C1O (stereo not given) was tested, and the growth was -73% (active). With CN1CCN(c2ccc3nc(-c4ccc5nc(-c6ccc(O)cc6)[nH]c5c4)[nH]c3c2)CC1 the growth was 40.9%. With CC(=O)NC(CCc1ccc(Cl)c(Cl)c1)c1cccc(O)c(=O)c1 (stereo not given) the growth was -16.5% (active). Cc1nn(-c2ccccc2)c(N)c1N=C1NC(=O)/C(=C/c2ccc(Br)cc2)S1 was tested, and the growth was 77.9%. In the case of OCCN1CCOCC1, the growth was 121%. O=C(Oc1cccc2cccnc12)c1ccccc1 showed a growth of 93.7%. NC(=O)NNC(=O)c1ccccc1 showed a growth of 103%. For O=C(/C=C/c1cccc(Cl)c1)c1cccc(OCCCOc2cccc(C(=O)/C=C/c3cccc(Cl)c3)c2)c1, the growth was 93.1%. In the case of CNc1nc(NC2CCCC2)nc(Sc2ccc(OC)cc2)n1, the growth was 2% [100 µM] (active). In the case of CCOC(=O)C1=C(C)N2C(=NC3=C(CCCC/C3=C\c3cc(OC)c(OC)c(OC)c3)C2c2cc(OC)c(OC)c(OC)c2)S1 (stereo not given), the growth was 49.9%. For COc1cccc(/C=C2\COc3ccc(O)c(O)c3C2=O)c1OC, the growth was -24.4% (active). With CC(C)=CCC[C@](C)(O)[C@H]1CC[C@]2(C)[C@@H]1CC[C@@H]1[C@@]3(C)CC/C(=N/O)C(C)(C)[C@@H]3CC[C@]12C the growth was 5.25% [100 µM] (active). With CC(C)(c1ccc(OCC(O)CNCc2ccco2)cc1)c1ccc(OCC(O)CNCc2ccco2)cc1 (stereo not given) the growth was 63.9%. Nc1n[nH]c2ccc([C@@H]3Nc4ccc5[nH]ncc5c4[C@H]4[C@H]5CCC(C5)[C@H]43)cc12 was tested, and the growth was -41.5% (active). With CNCCn1c(=O)c2cc(OC)c(OC)cc2c2ccc3cc4c(cc3c21)OCO4 the growth was -25.7% (active). Compound CSc1[nH]c2ncnc(N)c2c1C#N has a growth of 112%. CC(C)C(C)(C)c1ccc(O)cc1 showed a growth of 104%. O=C1c2cccc3c([N+](=O)[O-])ccc(c23)C(=O)N1CCCCl was tested, and the growth was -25.4% [100 µM] (active). For COc1cc(/C=C/C(=O)N2CCN(C(=O)c3cc(OC)c(OC)c(OC)c3)CC2)ccc1OCCCOc1cc2c(cc1OC)C(=O)N1CCC[C@H]1C=N2, the growth was -28% (active). C[C@]12CC[C@@H]3c4ccc(O)c([N+](=O)[O-])c4CC[C@H]3[C@@H]1CC[C@@H]2NS(=O)(=O)c1ccc(C(F)(F)F)cc1 was tested, and the growth was -11.6% (active). With c1ccc(-c2c(-c3ccccc3)[n+](Cc3ccc4ccccc4c3)c(-c3cccc4ccccc34)n2Cc2ccc3ccccc3c2)cc1 the growth was -46.8% (active). O=C1/C(=C/c2cccc(OCc3ccccc3)c2)Oc2cc(OCCN3CCCCC3)ccc21 gave a growth of 67%.
